DUSP3 inh = VHR1 phosphatase inhibitors, primary screen, biochemical, absorbance, uHTS; inhibition, % at 13.3 µM; recombinant VHR phosphatase, pNPP absorbance; hit rate 0.52% among 290,000; in the data active = inhibition above about 50%
BoNT-F LC inh = BoNT/F light chain protease inhibitors, primary screen, biochemical, flow cytometry, MLPCN library | hit rate 0.22% among 360,000 | inhibition, % at 10 µM | Multiplex microsphere protease cleavage assay | AID 588497, 2011; in the data active = inhibition above about 35%, passing the limit was not always enough; inconclusive = no clear call, values can overlap the other calls; also: plate controls were buffer without enzyme for full effect and enzyme alone for no effect
Anthrax LF prot = Bacillus anthracis LF protease inhibitors, primary screen, biochemical, multiplex microsphere, MLPCN library. multiplex microsphere protease cleavage assay. inhibition, % at 10 µM. Lethal factor (Bacillus anthracis), P15917. hit rate 0.12% among 360,000; also: plate controls were buffer without enzyme for full effect and enzyme alone for no effect
BoNT-A LC inh2 = BoNT/A light chain protease inhibitors, primary screen, biochemical, flow cytometry, MLPCN library; AID 588499, 2011; multiplex microsphere protease substrate cleavage; inhibition, % at 10 µM; hit rate 0.17% among 360,000; Botulinum neurotoxin type A light chain protease (Clostridium botulinum A str. ATCC 3502); also: plate controls were buffer without enzyme for full effect and enzyme alone for no effect
Bead autofluor = counter-screen for toxin protease inhibitors: compound fluorescence | compound autofluorescence counterscreen, microsphere flow cytometry; stronger effect = higher value | fluorescence intensity (no concentration beside the values) | hit rate 3.1% among 360,000 | AID 624483; in the data active = fluorescence intensity above about 16000; inconclusive = no clear call, values can overlap the other calls
3CLpro inhibitor = SARS-CoV 3CLpro protease inhibitors, primary screen, biochemical, quenched FRET; Replicase polyprotein 1ab (Severe acute respiratory syndrome coronavirus), P0C6X7; recombinant SARS-CoV 3CLpro, quenched FRET peptide cleavage; inhibition, % at 6 µM; hit rate 0.14% among 290,000; in the data active = inhibition above about 12%
Numbers without * were called inactive; ? = inconclusive; . = not tested or not shown. Rows were chosen to be rich in hits. Some 3.9% of all compounds tested hit in one or more screens of this group. Rule as the data show it, unless noted: active = inhibition above about 30%; inconclusive = no clear call, values can overlap the other calls; inactive = below that.

SMILES	DUSP3 inh	BoNT-F LC inh	Anthrax LF prot	BoNT-A LC inh2	Bead autofluor	3CLpro inhibitor
O=C(CSC1=NS(=O)(=O)c2cc(Cl)ccc2N1)c1ccc(Cl)cc1	.	12	3	4	5467	.
CC12CCC(C(=O)N(NC(=O)c3cc(Cl)ccc3O)C1=O)C2(C)C (configuration not stated)	11	15	-6	0	?	-7
Cc1cccc(CNC(=O)c2ccccc2N)c1	-4	17	6	4	6202	-2
CCn1c(CSc2nc3ccccc3s2)nnc1SCC(=O)NCC(=O)OC	9	-1	-3	0	20468*	3
CCN1CCN(Cc2oc(CO)cc(=O)c2O)CC1	26	2	-4	?	19271*	2
O=[N+]([O-])c1cc2cccnc2c2ncccc12	20	.	.	.	.	6
COc1ccc(C2SCC(=O)Nc3c2c(C)nn3C2CCOC(C)(C)C2)cc1OC (configuration not stated)	16	-2	-3	?	23587*	2
COc1cc(C(=O)OC(C)C(=O)Nc2ccc3c(c2)OCO3)ccc1OCc1c(C)noc1C (configuration not stated)	15	-6	2	1	3864	2
Cc1ccc(C(=O)OCn2ncc(Cl)c(Cl)c2=O)cc1	16	-5	-2	-2	17159*	3
C=CCSc1nnc(-c2ccc(Cl)cc2Cl)o1	11	-4	-8	-4	17125*	-2
COCCCN(C(C)=O)c1nc(-c2ccccc2)cs1	17	0	-2	?	21845*	-4
CC(C)n1c(CCCO)nc2ccccc21	28	-8	-1	-4	24524*	-2
O=C(NCCC1=CCCCC1)C1CCN(S(=O)(=O)N2CCCC2)CC1	6	-1	3	0	4005	-3
Cc1cc(C(=O)COC(=O)CNS(=O)(=O)c2ccc3ccccc3c2)c(C)n1-c1ccccc1	-4	-3	-2	0	2087	2
CN(C)c1ccc(P(=O)(OC2CCCCC2)C(O)c2cccnc2)cc1 (configuration not stated)	24	8	1	0	5327	-3
Cc1ccccc1C(=O)/C(C#N)=N/Nc1c(C)n(C)n(-c2ccccc2)c1=O	51*	-8	0	-1	2052	4
Cc1ccc(C(=O)COc2nc(C)cc(C)c2C#N)cc1	10	-3	0	-1	22443*	5
O=C(NCCc1ccccc1)C1CCN(C(=O)NCc2ccccc2)CC1	22	-8	9	0	9248	3
Cc1ccsc1C(=O)Nc1ccccc1N1CCOCC1	40	4	-5	4	18871*	-4
CCOC(=O)c1ccc(NC(=O)NC2=NCCS2)cc1	.	-1	-5	-1	2939	.
CNC(=O)NC1CCCc2ccccc21 (configuration not stated)	8	1	-2	1	23281*	-2
COC(=O)c1sccc1NC(=S)N1C(C)CCCC1C (configuration not stated)	51*	-8	-11	-1	4779	1
Cc1nn(C)c(C)c1S(=O)(=O)N1CCC(C(=O)NC2CCCc3ccccc32)CC1 (configuration not stated)	-9	-5	6	-1	6357	-1
CCOC(=O)Cc1csc(NC(=S)NC(=O)c2cc(OC)c(OC)c(OC)c2)n1	-13	-4	0	-1	4004	3
CCn1c(SCC(=O)Nc2ccc(F)cc2)nnc1-c1cnccn1	11	-7	-2	-1	4710	-6
SMILES	DUSP3 inh	BoNT-F LC inh	Anthrax LF prot	BoNT-A LC inh2	Bead autofluor	3CLpro inhibitor
CC(C)c1nnc(NC(=O)CSc2nc3ccccc3s2)s1	8	5	-12	4	20149*	2
Cc1ccccc1C(=O)NC1CCN(CC(=O)NCc2ccccc2)CC1	7	12	-3	2	5056	1
Nc1nnc(SCC(=O)N2CCN(c3ccccc3)CC2)n1-c1ccccc1	21	-6	0	0	3211	-4
COc1cc(/C=C2/SC(=S)N(Cc3ccccc3)C2=O)ccc1O	-4	22	15	30*	3622	2
COc1ccc(-c2nnn(CC(=O)N(Cc3cccs3)C(C)C(=O)NC3CCCC3)n2)cc1OC (configuration not stated)	26	1	8	3	10886	3
CCOC(=O)c1ccc(NC(=O)Nn2cnnc2)cc1	19	0	3	-2	6519	-4
Cc1cc(C)n(CC(=O)N/N=C/c2ccccn2)n1	5	-8	1	0	2518	-3
Cc1cc(N(C)Cc2ccccc2)nc2cc(O)ccc12	-7	?	-6	-5	4563	-3
COc1ccc(Cc2noc(=O)[nH]2)cc1	.	-1	-4	-1	4068	.
CCc1ccccc1NC(=O)c1cccc(N2C(=O)C3C4CCC(C4)C3C2=O)c1 (configuration not stated)	3	-2	-4	?	23495*	5
CCCCCCC(=O)N(O)C1CC(=O)N(c2ccc(C)cc2)C1=O (configuration not stated)	-4	0	-53	30*	2106	1
CCn1c(SCC(=O)Nc2cc(C(C)(C)C)nn2-c2ccccc2)nnc1-c1cccs1	13	0	-2	0	1983	3
O=C(COC(=O)[C@H](Cc1c[nH]c2ccccc12)NC(=O)c1ccc(Cl)cc1)Nc1ccc2c(c1)OCO2	0	2	-3	3	21349*	1
CS(=O)(=O)N(CC(=O)Nc1ccccc1C(=O)N1CCCC1)c1ccccc1Br	10	17	5	7	3868	-10
Cc1ccc(-c2ccc(CCC(=O)O)n2-c2cccc(O)c2)cc1	30	-1	-1	0	19713*	2
COc1ccc2c(=O)c3c(=O)n(Cc4ccco4)c(-c4ccco4)nc3oc2c1	15	-2	-4	0	8037	4
CS(=O)(=O)N1CCC(C(=O)Nc2cccc(F)c2)CC1	14	39*	-14	4	3978	-3
CCc1nnc(NC(=O)CSc2nnc(-c3cc4ccccc4cc3O)n2CC)s1	32	-7	-2	0	8463	0
COc1ccccc1NC(=O)CSc1nc2n[nH]c(C)c2c(=N)n1-c1ccccc1Cl	-3	-4	-1	-1	22575*	-4
COc1ccc(Nc2nc(N3CCCC3)nc(N3CCCC3)n2)c(OC)c1	15	-3	-4	-1	20538*	7
NCCCn1c(C(=O)c2cc(Cl)c(N)c(Cl)c2)c2ccccc2[n+]1[O-]	.	-11	0	4	4058	.
